# Data: the supplement of paper PMC7411640
# Where a name gives a salt, the structure may show the parent alone.
# Test system: MDA-MB-468
# Test: phospho-S6 immunofluorescence (DAPI-normalised), per-plate z-score; higher = higher phospho-S6 signal (less pathway suppression)
# Conditions: 24 h
# Protocol: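 GPCR-targeted compound library (MedChemExpress HY-L006) tested on MDA-MB-468 PTEN-null TNBC cells in 384-well plates at 0.1, 1 or 10 uM, combined with vehicle, GDC0941 450 nM or lapatinib 1 uM, for 24 h. Phospho-S6 (S240/244) immunofluorescence normalised to DAPI and expressed as a per-plate z-score; values are the mean of biological triplicates.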
SMILES,phospho-S6 immunofluorescence (z-score) (co-treatment: GDC0941 450 nM),phospho-S6 immunofluorescence (z-score) (co-treatment: lapatinib 1 uM),phospho-S6 immunofluorescence (z-score) (co-treatment: vehicle)
COc1ccc(-c2oc3c(CC=C(C)C)c(O)cc(O)c3c(=O)c2O[C@@H]2O[C@@H](C)[C@H](O)[C@@H](O)[C@H]2O)cc1 [Baohuoside I] (compound 10 µM),-5.72,-5.94,-7.08
N[C@@H](COP(=O)(O)O)C(=O)O [O-Phospho-L-serine] (compound 10 µM),0.23,0.05,-0.66
Cc1ccc2c(c1CCC(=O)O)CC[C@@H](NS(=O)(=O)c1ccc(Cl)cc1)C2 [Terutroban] (compound 10 µM),-0.9,0.55,-0.1
COc1cc(C(=O)NS(=O)(=O)c2ccccc2C)ccc1Cc1cn(C)c2ccc(NC(=O)OC3CCCC3)cc12 [Zafirlukast] (compound 10 µM),-2.01,-0.41,0.19
O=C(O[C@H]1CN2CCC1CC2)N1CCc2ccccc2[C@@H]1c1ccccc1 [Solifenacin (Succinate)] (compound 10 µM),1.65,1.13,-0.65
CNC(=O)c1cnn(-c2nc(N)c3ncn([C@@H]4O[C@H](CO)[C@@H](O)[C@H]4O)c3n2)c1 [Regadenoson] (compound 10 µM),1.19,1.71,0.29
O=C1CC2(CCCC2)CC(=O)N1CCCCN1CCN(c2ncccn2)CC1 [Buspirone (hydrochloride)] (compound 10 µM),0.3,0.17,0.69
CCCCCCOc1nsnc1C1=CCCN(C)C1 [Xanomeline (oxalate)] (compound 10 µM),-0.72,-0.5,1.16
